Measured values from the supplement of paper PMC9177965.
Where “and” joins values, the source holds several entries; their conditions need not be identical. Equal values may be shown once.

Tests used:
[1] = system: HT29 RNF43 G659fs (RNF43 659mut, CRISPR-edited); test: cell viability activity relative to DMSO (negative = inhibition); higher = more viable cells (less growth inhibition); conditions: 5 µM; 96 h
Procedure: (§1)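 Broad Repurposing Library primary screen at a single dose of 5 uM. HT29 sg-Ctrl and HT29 RNF43 G659fs CRISPR-edited isogenic cells were seeded at 2500 cells/well in 384-well plates in duplicate and treated for 96 h. Viability was read by CellTiter-Glo and reported as % activity relative to DMSO, with MG132 as the positive control (negative = growth inhibition).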

[2] = system: HT29 sg-Ctrl (RNF43 wildtype); test: as above; conditions: 5 µM; 96 h
Procedure: as §1

Structure (SMILES)	cell viability activity [1]	cell viability activity [2]
CCN(CC)CCN(Cc1ccc(-c2ccc(C(F)(F)F)cc2)cc1)C(=O)Cn1c(SCc2ccc(F)cc2)nc(=O)c2c1CCC2	-96.2%	-96.7%
CCCCC/N=c1\ccn(Cc2ccccc2)c2ccccc12	-62.5%	-45.4%
COc1ccc(S(=O)(=O)Nc2cccnc2Nc2ccc(O)cc2)cc1	-63.9%	-55.9%
CC[C@H](CC#N)OC(=O)N[C@@H](C)c1cccc(NC(=O)Nc2ccc(-c3cnco3)c(OC)c2)c1	-66.2%	-55.9%
CN1CCN(c2ccc(OC(F)(F)F)c(Nc3ncc4c(n3)-c3c(c(C(N)=O)nn3CCO)CC4)c2)CC1	-69%	-82.8%
Nc1nc(Nc2ccc(S(N)(=O)=O)cc2)nn1C(=O)c1c(F)cccc1F	-23.1%	-26.5%
C[C@H]1[C@@H](O)O[C@@H]2O[C@@]3(C)CC[C@H]4[C@H](C)CC[C@@H]1[C@@]24OO3	-30.9%	-30%
NS(=O)(=O)OC[C@@H]1C[C@@H](n2ccc3c(N[C@H]4CCc5ccccc54)ncnc32)C[C@@H]1O	-78%	-63.2%
COc1ccc(/C=C\c2cc(OC)c(OC)c(OC)c2)cc1O	-64.6%	-58.3%
CN1c2ccccc2C(=O)N2CCc3c([nH]c4ccccc34)[C@@H]21	-24.8%	-3.62%
O=C(O)[C@]1(Cc2cccc(Nc3nccs3)n2)CC[C@@H](Oc2cccc(Cl)c2F)CC1	-24.5%	-24.6%
Cc1ccc(C)c(OCCCC(C)(C)C(=O)O)c1	-30%	-39.7%
Cc1nc(=O)c2cc(CN(C)c3ccc(C(=O)N[C@@H](CCC(=O)O)C(=O)O)s3)ccc2[nH]1	-60.2%	-60.9%
CCOc1ccccc1OC(c1ccccc1)C1CNCCO1 (stereo not drawn)	-30.5%	-58.7%
COC(=O)[C@]12CCC(C)(C)C[C@H]1[C@H]1C(=O)C=C3[C@@]4(C)C=C(C#N)C(=O)C(C)(C)[C@@H]4CC[C@@]3(C)[C@]1(C)CC2	-96.8%	-93.4%
Cc1nc(-c2cn3c(n2)-c2ccc(-c4cnn(C(C)(C)C(N)=O)c4)cc2OCC3)n(C(C)C)n1	-53.2%	-48.5%
O=C(NOC[C@H](O)CO)c1ccc(F)c(F)c1Nc1ccc(I)cc1F	-81.1%	-85%
CC1(C)CC(=O)c2c(C(F)(F)F)nn(-c3ccc(C(N)=O)c(N[C@H]4CC[C@H](OC(=O)CN)CC4)c3)c2C1	-89.4% and -91.3% and -87.7%	-84.8% and -87.4% and -83.8%
CN(C)Cc1c(C(=O)NCCOc2ccc(C(=O)NO)cc2)oc2ccccc12	-94.9%	-85.2%
CN(C)C(=O)C(CCN1CCC(O)(c2ccc(Cl)cc2)CC1)(c1ccccc1)c1ccccc1	-67.6%	-75.2%
Cc1nnc(C[C@@H]2C=C(c3ccc(Cl)cc3)c3ccccc3-n3c(C)nnc32)o1	-63.5%	-64.7%
CNCCC=C1c2ccccc2CCc2ccccc21	-70.1%	-77.1%

Structure (SMILES)	cell viability activity [1]	cell viability activity [2]
Cc1cc(Nc2nc(N[C@@H](C)c3ncc(F)cn3)ncc2Cl)[nH]n1	-32.8%	-31.6%
CN(C)C(=S)SC(=S)N(C)C	-30.9%	-29.9%
COCCOC(=O)C1=C(C)NC(C)=C(C(=O)OC/C=C/c2ccccc2)C1c1cccc([N+](=O)[O-])c1 (stereo not drawn)	-57.6%	-50.7%
Nc1nccc2c1ncn2C1C=C(CO)C(O)C1O (stereo not drawn)	-38.4%	-46.7%
Cc1ncc(-c2ccnc(Nc3ccc(S(C)(=O)=O)cc3)n2)n1C(C)C	-91.5%	-87.7%
C[C@H](Nc1ncnc2nc[nH]c12)c1cc2cccc(Cl)c2c(=O)n1-c1ccccc1	-24.4%	-24.3%
CNCc1ccc(-c2cc(-c3nc(-c4ccc(S(=O)(=O)C(C)C)cc4)cnc3N)on2)cc1	-78.3%	-74.5%
O=C(CCCCCN1C(=O)c2cccc3cccc(c23)C1=O)NO	-79.1%	-71.7%
CCN(CC)CCNc1ccc(CO)c2sc3ccccc3c(=O)c12	-23.1%	-27.7%
Cc1ccc(-n2nc(C(C)(C)C)cc2NC(=O)NCc2cc(F)ccc2Oc2ccc3c(cnn3CCO)c2)cc1	-36.7%	-42.9%
COc1ccc2[nH]c3c(-c4cccc5ccccc45)nccc3c2c1	-69.1%	-60.2%
Cc1ccc(C(=O)Nc2cccc(C(F)(F)F)c2)cc1Nc1nc(-c2cccnc2)nc2c1cnn2C	-36.8%	-24.4%
Oc1ccc(CC2NCCc3cc(O)c(O)cc32)cc1 (stereo not drawn)	-63.7%	-66.3%
O=C(O)C[C@H](O)C[C@H](O)/C=C/c1c(C2CC2)nc2ccccc2c1-c1ccc(F)cc1	-25.1%	-8.8%
Cc1ncc(NC(=O)c2ccc(CN3CCN(C)CC3)c(C(F)(F)F)c2)cc1Nc1nccc(-c2cccnc2)n1	-33.9%	-49%
FC(F)(F)Oc1ccc2nc(-c3ccc(OCCOCCOc4ccc(-c5nc6ccc(OC(F)(F)F)cc6[nH]5)nc4)cn3)[nH]c2c1	-37.9%	-16%
Cc1cc(-c2ccc(/N=N/c3ccc4c(S(=O)(=O)O)cc(S(=O)(=O)O)c(N)c4c3O)c(C)c2)ccc1/N=N/c1ccc2c(S(=O)(=O)O)cc(S(=O)(=O)O)c(N)c2c1O	-43.7%	-20.4%
CC(C)(C#N)c1ccc(N2C(=O)OCc3cnc4ccc(-c5cnc6ccccc6c5)cc4c32)cc1	-30.7%	-20%
Clc1ccc(NN=C(c2ccccc2)c2ccccn2)nc1	-70.7%	-65.6%
CS(=O)(=O)N1CCc2c(-c3cnc(N)nc3)nc(N3CCOCC3)nc21	-53.1%	-25.2%
CN1CCN(S(=O)(=O)c2ccc(-c3cnc(N)c(C(=O)Nc4cccnc4)n3)cc2)CC1	-46.3%	-40.9%
COc1cc2nc(N3CCC(N4CCCCC4)CC3)nc(NC3CCCCCC3)c2cc1OC	-93.5%	-95.5%
